The source made the active and inactive calls.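 Rule for the calls: active = thallium flux through the channel raised or lowered by more than 3 SD from vehicle-only wells, actives on both sides; inactive = the rest.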

The experiment relates to R275C. Description: BK channel mutant inhibitors and activators – cell-based, U2OS BacMam, thallium flux, beta subunits, selectivity assay, profiling panel (AID 1259406).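 Note: initial slope of Thallos dye fluorescence rise after thallium is added; log ratio against the mean of 0.3% DMSO vehicle wells on the same plate.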 To be noted: U2OS BacMam BK variants, at 30 µM.
`O=C1N=C(O)CN1N=Cc1ccc(-c2ccc([N+](=O)[O-])cc2)o1`: the log fold change Tl+ flux is 0.0615 (inactive).

Take `CC(=O)O[C@@]12CO[C@@H]1C[C@H](O)[C@@]1(C)C(=O)[C@H](O)C3=C(C)[C@@H](OC(=O)[C@H](O)[C@@H](NC(=O)OC(C)(C)C)c4ccccc4)C[C@](O)([C@@H](OC(=O)c4ccccc4)[C@H]21)C3(C)C`: the log fold change Tl+ flux is -0.041 (inactive).

For the molecule `CC1c2cccc(O)c2C(O)=C2C(=O)[C@]3(O)C(O)=C(C(N)=O)C(=O)[C@@H](N(C)C)[C@@H]3C[C@@H]21` (some centres not stated), the log fold change Tl+ flux was -0.004 (inactive).

`CO[C@H]1C=CO[C@@]2(C)Oc3c(C)c(O)c4c(O)c(c(C=NN5CCN(C6CCCC6)CC5)c(O)c4c3C2=O)NC(=O)C(C)=CC=C[C@H](C)[C@H](O)[C@@H](C)[C@@H](O)[C@@H](C)[C@H](OC(C)=O)[C@@H]1C`: the log fold change Tl+ flux was -0.0706 (inactive).

In the case of `C=CC1=C(C(=O)O)N2C(=O)[C@@H](NC(=O)C(=NO)c3csc(N)n3)[C@H]2SC1`, the log fold change Tl+ flux was -0.0491 (inactive).

In the case of `C[C@H]1O[C@@H](O[C@H]2[C@@H](O)C[C@H](O[C@H]3[C@@H](O)C[C@H](O[C@H]4CC[C@@]5(C)[C@H](CC[C@@H]6[C@@H]5C[C@@H](O)[C@]5(C)C(C7=CC(=O)OC7)CC[C@]65O)C4)O[C@@H]3C)O[C@@H]2C)C[C@H](O)[C@@H]1O` (some centres not stated), the log fold change Tl+ flux is -0.0269 (inactive).

With `CON=C(C(=O)N[C@@H]1C(=O)N2C(C(=O)O)=C(COC(N)=O)CS[C@H]12)c1ccco1`, the log fold change Tl+ flux was -0.0247 (inactive).

As to `Cc1cc(=O)oc2cc(NC(=O)C3CCC(=O)N3)ccc12` (configuration not stated), the log fold change Tl+ flux was -0.000517 (inactive).

`N[C@@H](C(=O)N[C@@H]1C(=O)N2C(C(=O)O)=C(CSc3cn[nH]n3)CS[C@H]12)c1ccc(O)cc1` (tested in a mixture with another compound): the log fold change Tl+ flux is -0.0506 (inactive).

In the case of `CN1CCN2c3ncccc3Cc3ccccc3[C@@H]2C1`, the log fold change Tl+ flux was 0.0138 (inactive).

Consider `C=CC[C@@H]1C=C(C)C[C@H](C)C[C@H](OC)[C@H]2O[C@@](O)(C(=O)C(=O)N3CCCC[C@H]3C(=O)O[C@H](/C(C)=C/[C@@H]3CC[C@@H](O)[C@H](OC)C3)[C@H](C)[C@@H](O)CC1=O)[C@H](C)C[C@@H]2OC`, for which the log fold change Tl+ flux is -0.067 (inactive).

As to `CO[C@H]1C=CO[C@@]2(C)Oc3c(C)c(O)c4c(O)c(c5c(c4c3C2=O)NC2(CCN(CC(C)C)CC2)N=5)=NC(=O)C(C)=CC=C[C@H](C)[C@H](O)[C@@H](C)[C@@H](O)[C@@H](C)[C@H](OC(C)=O)[C@@H]1C`, the log fold change Tl+ flux was -0.134 (active).

For the molecule `CN(C)S(=O)(=O)c1ccc2c(c1)/C(=C\CCN1CCNCC1)c1ccccc1S2`, the log fold change Tl+ flux was -0.0283 (inactive).

Turning to `CCC(=O)NS(=O)(=O)c1ccc(-c2c(-c3ccccc3)noc2C)cc1`, the log fold change Tl+ flux was 0.0383 (inactive).

As for `C[C@]12C=CC(=O)C=C1CC[C@@H]1[C@@H]2[C@@H](O)C[C@@]2(C)[C@H]1CC[C@]2(O)C(=O)COC(=O)CCC(=O)O`, the log fold change Tl+ flux is -0.00218 (inactive).

For the molecule `CN(C)CC/C=C1/c2ccccc2COc2ccccc21`, the log fold change Tl+ flux was 0.0343 (inactive).

Regarding `CC(=O)NCCCCCCNC(C)=O`, the log fold change Tl+ flux is 0.0387 (inactive).

`CO[C@H]1C=CO[C@@]2(C)Oc3c(C)c(O)c4c(O)c(c5c(nc6cc(C)ccn65)c4c3C2=O)NC(=O)C(C)=CC=C[C@H](C)[C@H](O)[C@@H](C)[C@@H](O)[C@@H](C)[C@H](OC(C)=O)[C@@H]1C`: the log fold change Tl+ flux was -0.242 (active).

Consider `CO[C@H]1O[C@@H]2O[C@@]3(C)CC[C@H]4[C@H](C)CC[C@@H]([C@H]1C)[C@@]24OO3`, for which the log fold change Tl+ flux is 0.0256 (inactive).

`CC(C)CC(NC(=O)C(COC(C)(C)C)NC(=O)C(Cc1ccc(O)cc1)NC(=O)C(CO)NC(=O)C(Cc1c[nH]c2ccccc12)NC(=O)C(Cc1cnc[nH]1)NC(=O)C1CCC(=O)N1)C(=O)N[C@@H](CCCN=C(N)N)C(=O)N1CCCC1C(=O)NNC(N)=O` (some centres not stated): the log fold change Tl+ flux was -0.0448 (inactive).

With `COCCCCC(=NOCCN)c1ccc(C(F)(F)F)cc1`, the log fold change Tl+ flux was -0.0449 (inactive).

Turning to `CCN(CC)CCOc1ccc(C(=C(Cl)c2ccccc2)c2ccccc2)cc1`, the log fold change Tl+ flux was 0.0156 (inactive).

As for `CO[C@H]1/C=C/O[C@@]2(C)Oc3c(C)c(O)c4c(O)c(c(C=NN5CCN(C6CCCC6)CC5)c(O)c4c3C2=O)NC(=O)/C(C)=C\C=C\[C@H](C)[C@H](O)[C@@H](C)[C@@H](O)[C@@H](C)[C@H](OC(C)=O)[C@@H]1C`, the log fold change Tl+ flux is 0.0114 (inactive).

For the molecule `O=C1CN(N=Cc2ccc([N+](=O)[O-])o2)C(=O)N1`, the log fold change Tl+ flux is 0.0135 (inactive).

In the case of `C=CC1=C(C(=O)O)N2C(=O)[C@@H](NC(=O)C(=NOCC(=O)O)c3csc(N)n3)[C@H]2SC1`, the log fold change Tl+ flux was -0.011 (inactive).

On to `COc1cc(N)c(Cl)cc1C(=O)N[C@@H]1CCN(CCCOc2ccc(F)cc2)C[C@@H]1OC`, for which the log fold change Tl+ flux is 0.0357 (inactive).

Turning to `COCC1=C(C(=O)OC(C)OC(=O)OC(C)C)N2C(=O)[C@@H](NC(=O)C(=NOC)c3csc(N)n3)[C@H]2SC1` (some centres not stated), the log fold change Tl+ flux was 0.00217 (inactive).

Source of the values: PubChem BioAssay.
